According to article PMC4336329 (PLoS ONE, 2015):
About 14,000 (4.5%) of roughly 310,000 compounds showed an effect of 50% or more. The effect is printed as a negative number. This excerpt belongs to a sample that is enriched for strong results.
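Also: peak tail current of the secondary pulse compared with the same well before compound.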

These compounds were tested against human ether-à-go-go-related gene (hERG) potassium channel (human, UniProt Q12809) (assay: primary screen, population patch clamp on CHO cells stably expressing hERG; higher = less effect of the substance).
Sequence of human ether-à-go-go-related gene (hERG) potassium channel (Q12809 whole entry, looked up): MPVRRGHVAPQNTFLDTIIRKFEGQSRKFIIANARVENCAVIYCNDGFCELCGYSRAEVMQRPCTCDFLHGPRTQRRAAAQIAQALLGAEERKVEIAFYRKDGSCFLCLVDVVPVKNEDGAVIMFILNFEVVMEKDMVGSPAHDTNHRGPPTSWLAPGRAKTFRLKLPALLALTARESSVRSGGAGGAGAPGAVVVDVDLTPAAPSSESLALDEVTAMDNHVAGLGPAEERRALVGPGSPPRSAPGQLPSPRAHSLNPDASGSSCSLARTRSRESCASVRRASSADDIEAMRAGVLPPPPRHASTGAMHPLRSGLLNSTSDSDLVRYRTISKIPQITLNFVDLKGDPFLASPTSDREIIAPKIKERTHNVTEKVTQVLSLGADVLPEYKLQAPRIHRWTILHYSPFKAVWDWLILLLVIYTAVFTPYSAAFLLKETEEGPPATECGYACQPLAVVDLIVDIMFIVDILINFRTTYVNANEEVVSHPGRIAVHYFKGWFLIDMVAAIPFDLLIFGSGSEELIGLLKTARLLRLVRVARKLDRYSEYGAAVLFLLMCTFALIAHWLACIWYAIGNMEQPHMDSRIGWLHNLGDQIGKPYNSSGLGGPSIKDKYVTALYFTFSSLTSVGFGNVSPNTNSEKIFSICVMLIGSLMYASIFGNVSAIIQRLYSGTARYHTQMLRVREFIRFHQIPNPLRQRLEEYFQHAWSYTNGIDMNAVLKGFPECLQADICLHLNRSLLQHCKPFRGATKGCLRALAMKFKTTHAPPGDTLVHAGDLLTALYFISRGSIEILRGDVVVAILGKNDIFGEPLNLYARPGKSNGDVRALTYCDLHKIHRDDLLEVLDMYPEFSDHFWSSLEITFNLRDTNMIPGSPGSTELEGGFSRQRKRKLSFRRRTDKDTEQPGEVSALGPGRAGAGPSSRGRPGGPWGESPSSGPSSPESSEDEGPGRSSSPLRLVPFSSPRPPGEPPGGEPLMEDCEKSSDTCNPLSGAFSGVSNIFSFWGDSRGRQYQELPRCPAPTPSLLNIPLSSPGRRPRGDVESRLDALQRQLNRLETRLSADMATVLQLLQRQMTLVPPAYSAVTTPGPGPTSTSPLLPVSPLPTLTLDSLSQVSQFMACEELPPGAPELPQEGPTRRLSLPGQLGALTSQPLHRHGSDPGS
For `CCCCNC(=O)CSc1nc2cc3c(cc2c(=O)n1CCCC(=O)NCCc1ccc(OC)c(OC)c1)OCO3`, the “hERG current change (%, negative = inhibition) at 10uM” value was 1.71%.
`CCCCCCCSc1nnc(-c2ccccc2N)c(=O)[nH]1` was tested, and the “hERG current change (%, negative = inhibition) at 10uM” value was 6.86%.
In the case of `Cc1ccc(C(=O)N/C(=C/C=C/c2ccccc2)C(=O)NCc2ccco2)cc1`, the “hERG current change (%, negative = inhibition) at 10uM” value is reported as -28.9%.
In the case of `COC(=O)c1ccc(OCC(O)CN2CCC(C)CC2)cc1` (stereo not drawn), the “hERG current change (%, negative = inhibition) at 10uM” value is reported as -15.3%.
In the case of `COc1cccc(N(CC(=O)NCc2ccccc2)C(=O)CCC(=O)Nc2nccs2)c1`, the “hERG current change (%, negative = inhibition) at 10uM” value is reported as 10.8%.
With `Cc1csc(NC(=O)CSc2nnc(CCNC(=O)c3cccs3)n2C)n1` the “hERG current change (%, negative = inhibition) at 10uM” value was 8.1%.
`CCC1CCCCN1CCCNC(=O)c1ccc2nc(N3CCC(C)CC3)sc2c1` (stereo not drawn) was tested, and the “hERG current change (%, negative = inhibition) at 10uM” value was -64.5%.
With `C/C=C/c1ccc(OCCOCCOc2cccc3cccnc23)c(OC)c1` the “hERG current change (%, negative = inhibition) at 10uM” value was -50.5%.
In the case of `NNC(=S)NC1CCS(=O)(=O)C1` (stereo not drawn), the “hERG current change (%, negative = inhibition) at 10uM” value is reported as 22.1%.
`COC(=O)c1c(N)sc(C(C)=O)c1C` was tested, and the “hERG current change (%, negative = inhibition) at 10uM” value was 0.466%.
For `CC(C)CNC(=O)CSc1n[nH]c(=O)n1CCc1ccccc1`, the “hERG current change (%, negative = inhibition) at 10uM” value was 22.1%.
In the case of `Cc1cc(C(=O)CSc2ncn[nH]2)c(C)n1-c1cccc(S(=O)(=O)N2CCOCC2)c1`, the “hERG current change (%, negative = inhibition) at 10uM” value is reported as -28.5%.
In the case of `CCc1nc(OCCN(CC)CC)c2oc3ccccc3c2n1.Cl`, the “hERG current change (%, negative = inhibition) at 10uM” value is reported as -58.9%.
`COc1ccccc1N1CCN(C2CCN(C(=O)c3cccs3)CC2)CC1` was tested, and the “hERG current change (%, negative = inhibition) at 10uM” value was -38.2%.
For `O=C(CCCCCn1c(SCC(=O)c2ccccc2)nc2ccccc2c1=O)NCc1ccco1`, the “hERG current change (%, negative = inhibition) at 10uM” value was 10.8%.
With `O=C(NCc1ccc(F)cc1)C(=O)NCC1OCCN1C(=O)c1ccc(Cl)cc1` (stereo not drawn) the “hERG current change (%, negative = inhibition) at 10uM” value was -43.2%.
`CCCn1c(SCC(=O)c2cc(OC)ccc2OC)nnc1-c1ccco1` was tested, and the “hERG current change (%, negative = inhibition) at 10uM” value was -12.5%.
With `O=C(c1ccc(COc2ccc3ccccc3c2)o1)N1N=C(C(F)F)CC1(O)C(F)F` (stereo not drawn) the “hERG current change (%, negative = inhibition) at 10uM” value was -2.62%.
In the case of `CCO.N#Cc1c(SC(C(=O)O)c2ccccc2)nc2c(c1-c1cccs1)CCCC2` (stereo not drawn), the “hERG current change (%, negative = inhibition) at 10uM” value is reported as 25.2%.
With `CCc1cc2cc(C(=O)N3CCN(Cc4ccccc4)CC3)sc2s1` the “hERG current change (%, negative = inhibition) at 10uM” value was -36.7%.
`COCCNC(=S)N1CCN(C(c2ccccc2)c2ccccc2)CC1` was tested, and the “hERG current change (%, negative = inhibition) at 10uM” value was -10.1%.
For `NC(=O)C1CCN(C(=O)c2ccc3c(c2)S(=O)(=O)c2ccccc2C3=O)CC1`, the “hERG current change (%, negative = inhibition) at 10uM” value was 2.8%.
In the case of `S=c1[nH]nc(-c2ccc(Cl)cc2Cl)n1-c1ccc2c(c1)OCCO2`, the “hERG current change (%, negative = inhibition) at 10uM” value is reported as 6.46%.
With `O=C(CSc1ccc(-c2ccco2)nn1)NCc1ccccc1Cl` the “hERG current change (%, negative = inhibition) at 10uM” value was -49.1%.
With `COc1ccccc1C(=O)Nc1ccnn1C1CCN(C(=O)C(C)(C)C)CC1` the “hERG current change (%, negative = inhibition) at 10uM” value was -50.4%.
In the case of `Oc1ccccc1-[n+]1c(-c2ccccc2)cc(-c2ccccc2)c(O)c1-c1ccccc1.[O-][Cl+3]([O-])([O-])[O-]`, the “hERG current change (%, negative = inhibition) at 10uM” value is reported as 15.1%.
`CSc1snc(SCC(N)=O)c1C#N` was tested, and the “hERG current change (%, negative = inhibition) at 10uM” value was 20.6%.
`Cc1sc(NC(=O)C2CCCCC2C(=O)O)c(C(N)=O)c1-c1ccc(C(C)C)cc1` (stereo not drawn) was tested, and the “hERG current change (%, negative = inhibition) at 10uM” value was -9.39%.
`O=C(Nc1cc(Cl)ccc1-n1cncn1)c1ccc([N+](=O)[O-])s1` was tested, and the “hERG current change (%, negative = inhibition) at 10uM” value was -27.9%.
With `Cc1ccccc1-c1nnc(-c2ccccc2)o1` the “hERG current change (%, negative = inhibition) at 10uM” value was -6.58%.
With `CCC(NC(=S)NC1CCCCC1)c1ccc(C(C)C)cc1` (stereo not drawn) the “hERG current change (%, negative = inhibition) at 10uM” value was 13.7%.
For `OCc1ccccc1SSc1ccccc1CO`, the “hERG current change (%, negative = inhibition) at 10uM” value was 14.5%.
`O=C(NCCCn1ccnc1)/C(=C\c1ccc(Br)cc1)NC(=O)c1ccccc1F` was tested, and the “hERG current change (%, negative = inhibition) at 10uM” value was -74.3%.
`O=[N+]([O-])c1ccc(Sc2ccccn2)nc1` was tested, and the “hERG current change (%, negative = inhibition) at 10uM” value was 10.8%.
In the case of `CSc1ccccc1NC(=O)CN1CCN(S(=O)(=O)c2ccccc2[N+](=O)[O-])CC1`, the “hERG current change (%, negative = inhibition) at 10uM” value is reported as -52.2%.
In the case of `COc1ccc(N2CCN(C(=O)CCNC(=O)c3ccc(Br)cc3)CC2)cc1`, the “hERG current change (%, negative = inhibition) at 10uM” value is reported as -20.2%.
In the case of `Cc1ccc(C2(c3ccc(C)cc3)CC2C(=O)Nc2ccc([N+](=O)[O-])cc2O)cc1` (stereo not drawn), the “hERG current change (%, negative = inhibition) at 10uM” value is reported as -2.42%.
For `O=C(/C=C/c1nc2ccccc2s1)N1CCCCCC1`, the “hERG current change (%, negative = inhibition) at 10uM” value was -0.709%.
For `CSc1nc(C)c2c(n1)N(c1ccc(O)cc1)CC2`, the “hERG current change (%, negative = inhibition) at 10uM” value was 4.88%.
For `Cc1ccc(S(=O)(=O)N(C)CC(=O)N(CC(C)C)C2CCS(=O)(=O)C2)cc1` (stereo not drawn), the “hERG current change (%, negative = inhibition) at 10uM” value was -2.85%.
`O=c1ccc(-c2nc3ccccc3n2Cc2ccccc2Cl)c[nH]1` was tested, and the “hERG current change (%, negative = inhibition) at 10uM” value was -11.9%.
`O=C(CCCn1c(=O)[nH]c2ccsc2c1=O)NCc1cccs1` was tested, and the “hERG current change (%, negative = inhibition) at 10uM” value was 4.11%.
With `CCOCCCNC(=S)N1C2CCC1CC(NC(=O)Nc1ccc(C(=O)OCC)cc1)C2` (stereo not drawn) the “hERG current change (%, negative = inhibition) at 10uM” value was 13.7%.
In the case of `CCOc1cc(CN2CCCC(N3CCN(c4ccc(F)cc4)CC3)C2)ccc1OC` (stereo not drawn), the “hERG current change (%, negative = inhibition) at 10uM” value is reported as -62.7%.
In the case of `COc1cccc(CNS(=O)(=O)c2ccc3c(c2)CC(C)N3C(=O)C2CC2)c1` (stereo not drawn), the “hERG current change (%, negative = inhibition) at 10uM” value is reported as 18.5%.
For `Cc1ccc(CN2CCN(Cc3nc4c(s3)CCCC4)CC2CCO)cc1` (stereo not drawn), the “hERG current change (%, negative = inhibition) at 10uM” value was -55.3%.
In the case of `Cc1ccc(C)c(C(=O)CC2(O)C(=O)N(C)c3ccccc32)c1` (stereo not drawn), the “hERG current change (%, negative = inhibition) at 10uM” value is reported as 8.85%.
With `CCOc1ccc(C(=O)CN2CCN(S(=O)(=O)c3ccc(F)cc3)CC2)cc1` the “hERG current change (%, negative = inhibition) at 10uM” value was -63%.
In the case of `COc1ccc(Nc2nc(-c3sc(N)nc3C)cs2)cc1`, the “hERG current change (%, negative = inhibition) at 10uM” value is reported as 8.32%.
For `Cc1sc2nc(CN3CCCC3)nc(NCc3ccncc3)c2c1C`, the “hERG current change (%, negative = inhibition) at 10uM” value was -69.1%.
For `Cc1cccc(C)c1OCC(O)CN1CCN(c2ccccc2)CC1.Cl` (stereo not drawn), the “hERG current change (%, negative = inhibition) at 10uM” value was -53.1%.
For `CC(SC#N)C(=O)C12CC3CC(CC(C3)C1)C2` (stereo not drawn), the “hERG current change (%, negative = inhibition) at 10uM” value was -8.99%.
With `COc1cc2c(cc1OC)CN(C(=S)Nc1ccccc1)CC2` the “hERG current change (%, negative = inhibition) at 10uM” value was -7.19%.
`CC12CN(C(=S)Nc3ccccc3)CC(C)(CN(C(=S)Nc3ccccc3)C1)C2=O` was tested, and the “hERG current change (%, negative = inhibition) at 10uM” value was 10.3%.
